Morphology score data for twelve compounds are collected here from the supplement of paper PMC13380429.

The structures appear in SMILES notation.

For the assay, the system named is Vero E6 infected with SARS-CoV-2. Nature of the assay: morphology score (similarity to uninfected cells); higher = more like uninfected cells. The following applies: 24 h.
`CC(C)[C@@H](CS(=O)(=O)C(C)C)N1C(=O)[C@@](C)(CC(=O)O)C[C@H](c2cccc(Cl)c2)[C@H]1c1ccc(Cl)cc1` (10 µM) came in with a morphology score of -0.12.

Regarding `NC(=O)c1cc([N+](=O)[O-])cc([N+](=O)[O-])c1` [nitromide] (10 µM), the morphology score amounted to 0.265.

Compound `NC[C@@H]1CC[C@@H](N)[C@@H](O[C@H]2[C@H](O)[C@@H](O[C@H]3O[C@H](CO)[C@@H](O)[C@H](N)[C@H]3O)[C@H](N)C[C@@H]2N)O1` [dibekacin] (10 µM) returned a morphology score of 0.0218.

As to `CC(C)(C)C(=O)NCCCC(=O)O` [pivagabine] (10 µM), the morphology score worked out at 0.0513.

On to `C=C(C)[C@@H]1CC=C(CO)CC1` [perillyl-alcohol] (10 µM), for which the morphology score stood at 0.0351.

`O=C(O)CCc1ccc(NCc2cccc(Oc3ccccc3)c2)cc1` (10 µM): the morphology score is -0.132.

On to `Oc1ccc2ccccc2c1Cc1c(O)ccc2ccccc12` (10 µM), for which the morphology score amounted to 0.0699.

Turning to `Cc1c(C(=O)NN2CCOCC2)nn(-c2ccc(Cl)cc2Cl)c1-c1ccc(I)cc1` (10 µM), the morphology score was determined as 0.11.

For `O=C(O)[C@H]1O[C@@H](Oc2cc3oc(-c4ccccc4)cc(=O)c3c(O)c2O)[C@H](O)[C@@H](O)[C@@H]1O` [baicalin] (10 µM), the morphology score was found to be 0.165.

`Cn1c(=O)c2c(ncn2CCOC(=O)C(C)(C)Oc2ccc(Cl)cc2)n(C)c1=O` [etofylline-clofibrate] (10 µM) returned a morphology score of -0.162.

Take `CN1C[C@@H](NS(=O)(=O)N(C)C)C[C@@H]2c3cccc4c3c(cn4C)C[C@H]21` [mesulergine] (10 µM): the morphology score was 0.205.

In the case of `O=C(O)C(F)(F)C(F)(F)C(F)(F)C(F)(F)C(F)(F)C(F)(F)C(F)(F)F` [ammonium-perfluorocaprylate] (10 µM), the morphology score is -0.0312.
